Screening data from PubChem.
BCLXL inh – blocks human Bcl-xL binding to Bim BH3 peptide; Q07817; GST-Bcl-xL / FITC-Bim BH3 peptide fluorescence polarization; inhibition, % at 10.9 µM; actives 0.7% (n = 320,000);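 active means inhibition above the mean of all tested compounds plus 3 SD, cutoff set per campaign, cut at about 30% in these data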;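 further: inhibitors lower millipolarization by displacing the labeled peptide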
GLD-1 RNA inh – GLD-1-TGE RNA interaction inhibition (C. elegans); Q17339; purified GLD-1 + fluorescein TGE RNA, fluorescence polarization; inhibition, % at 5.96 µM; actives 0.44% (n = 320,000); AID 2280;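 active means percent inhibition above a per-plate cutoff, the plate mean of test compounds plus 3 SD, cut at about 30% in these data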
C-LANA FP – blocks KSHV LANA C-terminal domain binding to DNA | MBP-C-LANA/FAM-LBS DNA binding, fluorescence polarization | inhibition, % at 9 µM | actives 0.078% (n = 340,000);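 active means highest replicate inhibition at or above 60% at 9 µM, even if other replicates fall short; inactive means all replicates below 60% inhibition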
eLon inh – E. coli protease La inhibition; purified E. coli Lon protease, fluorescence polarization; inhibition, % at 7.94 µM; actives 0.42% (n = 360,000); in the data active means inhibition above about 13%, passing the limit was not always enough
Keap1-Nrf2 PPI – Keap1-Nrf2 (human) interaction inhibition. Q14145. Keap1 Kelch-Nrf2 peptide fluorescence polarization, 1536-well. inhibition, % at 9.4 µM. actives 0.15% (n = 340,000). AID 504523; in the data active means inhibition above about 12%;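 further: human Keap1 Kelch domain with fluorescein labeled Nrf2 9mer peptide probe; higher means more block of Keap1 binding to Nrf2 peptide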
Target sequence (Q14145 whole entry, looked up, the tested form may be a part): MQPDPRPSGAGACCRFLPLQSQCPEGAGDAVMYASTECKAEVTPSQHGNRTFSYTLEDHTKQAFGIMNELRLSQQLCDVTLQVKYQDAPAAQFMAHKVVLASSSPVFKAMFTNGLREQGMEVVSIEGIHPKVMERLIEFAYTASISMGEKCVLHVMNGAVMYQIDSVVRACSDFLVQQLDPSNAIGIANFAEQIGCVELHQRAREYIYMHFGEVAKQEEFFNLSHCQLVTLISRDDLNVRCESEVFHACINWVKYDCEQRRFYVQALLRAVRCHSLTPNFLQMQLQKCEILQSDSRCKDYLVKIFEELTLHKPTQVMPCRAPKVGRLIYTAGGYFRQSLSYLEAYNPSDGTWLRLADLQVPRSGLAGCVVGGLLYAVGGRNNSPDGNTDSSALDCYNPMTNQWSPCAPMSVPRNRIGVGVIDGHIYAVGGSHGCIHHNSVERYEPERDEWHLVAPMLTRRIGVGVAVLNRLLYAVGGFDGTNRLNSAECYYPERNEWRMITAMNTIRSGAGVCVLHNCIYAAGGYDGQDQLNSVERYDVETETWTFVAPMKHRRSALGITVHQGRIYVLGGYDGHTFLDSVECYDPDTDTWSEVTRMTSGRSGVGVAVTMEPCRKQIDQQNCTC
MCL1 BIM primary – disrupts human MCL1 binding to BIM-BH3 peptide. actives 0.68% (n = 320,000). GST-MCL1 / FITC-Bim-BH3 fluorescence polarization. AID 2057. Q07820. inhibition, % at 10.9 µM;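 active means inhibition above the mean inhibition of all tested compounds plus 3 SD, set per campaign, cut at about 40% in these data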;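 further: higher means more loss of mP so more displacement of Bim peptide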
BCLXL inh confirm – Bcl-xL (human) inhibition, MCL1 counter-screen confirmation | shares compounds with MCL1 BIM primary | GST-Bcl-xL / FITC-Bim BH3 peptide FP binding | inhibition, % at 10.9 µM | actives 54% (n = 1,700) | AID 2166;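 active means inhibition above a cutoff equal to the mean inhibition of all tested compounds plus 3 SD, cut at about 30% in these data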
MCL1 BIM confirm – confirmation of human MCL1 and BIM-BH3 interaction inhibitors. GST-MCL1 / FITC-Bim-BH3 fluorescence polarization. shares compounds with MCL1 BIM primary. inhibition, % at 10.9 µM. actives 61% (n = 1,700). AID 2168;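 active means inhibition above the average of all tested compounds plus 3 SD, cut at about 40% in these data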
Hits are given with their value; n = inactive; x = not tested or not shown; + = active, no number. Shown are actives, neighbours in structure and some others; about 1.3% of the full set was active somewhere.

SMILES | BCLXL inh | GLD-1 RNA inh | C-LANA FP | eLon inh | Keap1-Nrf2 PPI | MCL1 BIM primary | BCLXL inh confirm | MCL1 BIM confirm
CC(=O)Nc1ccc(N=Cc2c(O)c(C(=O)Nc3ccccc3)cc3ccccc23)cc1 | n | n | x | x | x | n | x | x
COc1cccc(C(=O)Nc2nnc(-c3ccccc3)s2)c1OC | n | n | n | n | n | n | x | x
COc1cccc(C(NC(C)=O)c2nc(-c3ccc(F)cc3OC)cs2)c1 (stereo unspecified) | x | x | x | n | x | x | x | x
CNCCCOc1cccc(Oc2ccccc2)c1 | n | n | n | n | n | 46 | n | n
CC(C)(C)OC(=O)CC(S(=O)(=O)c1ccccc1)S(=O)(=O)c1ccccc1 | x | x | x | n | x | x | x | x
Cc1cc(C)c2nc(-c3ccccn3)cc(C(=O)Nc3ccc(S(=O)(=O)Nc4onc(C)c4C)cc3)c2c1 | n | n | n | n | n | 41 | 30 | 79
CCNC(=S)/N=C(/Nc1ccccc1)Nc1nc(C)cc(C)n1 | n | n | x | n | x | n | x | x
CC1(C)CC(=O)c2sc(NS(=O)(=O)c3ccc(F)cc3)nc2C1 | n | n | n | n | n | n | x | x
CN1CCN(C2=C(Cl)C(=O)C(c3cnc(N4CCCCC4)s3)=C(Cl)C2=O)CC1 | 76.5 | n | n | n | n | 93.3 | 72.1 | 92.3
Cc1cc(-n2c(=O)c(C#N)cc3c(=O)n4ccccc4nc32)no1 | 43.1 | n | n | n | n | 55.7 | 44.9 | 57.9
CC(C)n1c(SCC(=O)Nc2nncs2)nnc1-c1ccco1 | n | n | x | x | x | 41 | n | 45
O=C(CN1CCOCC1)NNC(=S)Nc1ccc(Cl)cc1 | n | n | n | n | n | 55 | n | n
CCOc1cccc(C2/C(=C(/O)c3ccc4c(c3)CC(C)O4)C(=O)C(=O)N2Cc2cccnc2)c1 (stereo unspecified) | n | n | n | n | n | n | x | x
CN1CCN(S(=O)(=O)c2ccc(N(C)Cc3cccc(F)c3)nc2)CC1 | n | n | n | n | n | n | x | x
Cc1ccc(NS(=O)(=O)c2ccc3c(c2)NC(=O)CCS3)cc1C | n | n | n | n | n | n | x | x
COc1ccc(NC(=O)CCl)cn1 | 105 | 82 | x | x | x | 111 | 84 | 115
Cc1ccccc1NC(=O)CSc1ccsc1[N+](=O)[O-] | n | n | n | n | n | 67 | 32 | 90
CC(C)(C)n1nnnc1CN(Cc1ccco1)Cc1cc2cc3c(cc2[nH]c1=O)OCO3 | n | n | n | n | n | n | x | x
COc1cc(-c2nnc(SCc3cc(=O)oc4cc(O)c(O)cc34)o2)cc(OC)c1OC | n | n | n | n | n | 62 | n | 61
Cc1ccc(N=Nc2[nH]c3ccccc3c2O)cc1 | 100.5 | 66.8 | n | n | n | 108.7 | 83.3 | 81.4
O=C1N=C(N2CCN(c3cccc4ccccc34)CC2)S/C1=C/c1cccs1 | n | n | n | n | n | n | x | x
O=C(CN1CCCc2ccccc21)NCc1ccccc1Cl | 61.9 | n | n | n | n | 68.1 | n | n
COc1ccc(/C=C2\SC(=O)NC2=S)cc1OC | 101.9 | 99.6 | n | n | n | 122.1 | 38.1 | n
Cc1ccc(OCc2cc(C(=O)NC(C)Cc3cccc(C)n3)no2)cn1 (stereo unspecified) | n | n | n | n | n | n | x | x
C[C@H](NS(=O)(=O)OCC(Cl)(Cl)Cl)C1CC1c1ccccc1 (stereo partly specified) | n | n | n | n | n | 47 | n | 61
SMILES | BCLXL inh | GLD-1 RNA inh | C-LANA FP | eLon inh | Keap1-Nrf2 PPI | MCL1 BIM primary | BCLXL inh confirm | MCL1 BIM confirm
CCOc1ccc(S(=O)(=O)NCCC(=O)N2CCCC(C)C2)cc1 (stereo unspecified) | n | n | n | n | n | n | x | x
c1cnc(NCCSSCCNc2ncccn2)nc1 | x | x | x | n | x | x | x | x
O=C(O)/C(=C/c1ccco1)NC(=O)c1ccc(Br)o1 | n | n | n | n | n | n | x | x
COc1ccc(-c2coc3cc(OC(C)=O)ccc3c2=S)cc1 | x | x | n | n | n | x | x | x
CNC(=O)c1ccsc1NC(=O)CN1C(=O)CCC1=O | 144 | 148 | n | n | n | 155 | n | n
CN(C)C(=O)NC(O)C(Cl)Cl (stereo unspecified) | n | n | x | x | x | n | x | x
CCSc1nnc(N2C(=O)C(O)=C(C(=O)c3ccco3)C2c2cccc(OC)c2)s1 (stereo unspecified) | 60 | 79 | n | n | n | 60 | 65 | 76
COc1cccc(CN2C(=O)c3cccc(N)c3C2=O)c1 | 50 | 44 | n | n | n | 58 | 33 | 53
CC(=O)OCC(=O)C1(O)CCC2C3CCC4CC(O)CCC4(C)C3C(=O)CC21C (stereo unspecified) | x | x | x | n | x | x | x | x
NC(=O)c1c(NC(=O)C2CCCO2)sc2c1CCCCC2 (stereo unspecified) | 33 | n | n | n | n | 43 | n | n
Cc1ccccc1Nc1cc2ccccc2c(=O)[nH]1 | 82.1 | 49.9 | n | n | n | 81.0 | 85.0 | 93.3
Cc1cccc(C)c1NC(=O)C(C)N1CCCC1 (stereo unspecified) | n | n | n | n | n | n | x | x
CCOc1ccccc1NC(=O)CN(c1ccc(C)cc1)S(=O)(=O)c1c(C)n[nH]c1C | n | n | n | n | n | n | x | x
NC(=O)CSc1nnc2ccc(-c3ccc(F)cc3)nn12 | n | n | n | n | n | n | x | x
O=C(NCc1ccc2c(c1)OCO2)c1ccc2c(c1)OCO2 | n | n | n | n | n | n | x | x
O=C1COc2ccc(C(=O)COC(=O)C3CCN(S(=O)(=O)c4cccs4)CC3)cc2N1 | n | n | n | n | n | n | x | x
CCOC(=O)C1=NN(C(C)=O)C2(CC(=O)N(c3cccc(C)c3)C2=O)C1 (stereo unspecified) | n | n | n | n | n | n | x | x
CN(Cc1nc2ccccc2c(=O)[nH]1)C(=O)c1ccc(NC(=O)CSc2nnnn2C)cc1 | n | n | n | n | n | 44 | n | n
COC(=O)c1ccc(C(=O)Nc2ccc(N)cc2N)cc1 | 76 | n | n | n | n | 77 | n | n
COc1ccccc1OCc1nnc(SCC(=O)NCc2ccco2)n1Cc1ccco1 | n | n | n | n | n | 45.9 | n | n
COC(=O)CSc1nc(NC(C)(C)C)nc(N(C)C)n1 | n | n | n | n | n | n | x | x
COc1cc2cc(C)c(SCC(=O)N3CCOCC3)nc2cc1OC | 53 | 33 | n | n | n | 56 | n | n
COC(C/C=C\C(=O)[C@@H](C)OCc1ccccc1)OC | n | n | x | x | x | n | x | x
